Screens: PubChem BioAssay, National Center for Advancing Translational Sciences (NCATS)
A selection: hits, their analogues and other compounds. The true share with any hit is near 1.4%.
NS1 function inh = blocks influenza NS1 protein function; Potency, µM (highest dose often 46.1 µM), inactives show top-dose activity, positive = more growth; hit rate 0.4% among 270,000; AID 2326; calls by dose curve; further: actives are rising curves; nearly all actives have a fitted effect of over 50% in size
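Read-out: OD600 growth recovery of NS1-expressing budding yeast. Cells grown overnight at 30C in -URA glucose medium, washed, resuspended and diluted 1:100 in 2% galactose assay medium, pH 6.0. Same strain lacking NS1 served as positive control.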
AmpC detergent = inhibitors of E. coli AmpC beta-lactamase with detergent; P00811; AmpC hydrolysis of nitrocefin, absorbance 480 nm, 0.01% Triton; Potency, µM (highest dose often 114 µM), for inactives: at the highest dose activity change, negative = inhibition, usual class: inhibitors; hit rate 0.041% among 370,000; AID 485294;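 further: 0% = no-compound wells and -100% = no-enzyme wells; nearly all actives have a fitted effect of over 25% in size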
Target sequence (P00811 whole entry, looked up): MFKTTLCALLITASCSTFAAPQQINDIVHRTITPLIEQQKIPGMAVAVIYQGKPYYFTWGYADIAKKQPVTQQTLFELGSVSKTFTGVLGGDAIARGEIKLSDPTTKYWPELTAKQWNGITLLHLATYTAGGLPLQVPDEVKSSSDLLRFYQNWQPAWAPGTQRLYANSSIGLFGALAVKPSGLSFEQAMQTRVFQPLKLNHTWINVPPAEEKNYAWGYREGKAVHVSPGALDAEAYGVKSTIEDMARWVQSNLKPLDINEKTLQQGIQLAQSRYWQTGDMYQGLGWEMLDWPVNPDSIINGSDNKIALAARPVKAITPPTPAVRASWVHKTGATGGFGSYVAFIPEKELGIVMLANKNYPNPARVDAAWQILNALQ
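20 mM phosphate pH 7.0 + 0.01% (detergent screen) or 0.0001% Triton X-100; 5.3 nM AmpC reagent; cpd preinc 15 min RT; nitrocefin (800 uM stock) to start; A480 q20 s × 4 min; Activity was normalised to no-enzyme and no-compound control wells.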
SARS PLpro yeast = SARS-CoV PLP inhibition in yeast. AID 485353. hit rate 0.19% among 330,000. Potency, µM (highest dose often 32.9 µM), inactives show top-dose activity, positive = growth rescue, hits mostly activators. S. cerevisiae expressing SARS-CoV PLpro, growth rescue; calls by dose curve; further: 0% is about no effect; nearly all actives have a fitted effect of over 55% in size
Giardia FBPA inh-1 = inhibitors of Giardia lamblia fructose-1,6-bisphosphate aldolase. A8B2U2. purified Giardia FBPA. Potency, µM (doses to about 59.6 µM), without a hit: at the highest dose activity, negative = inhibition, actives largely listed as inhibitors. hit rate 0.71% among 290,000; further: on the % scale 0 is the no-effect control and ±100 the full control effect; nearly all actives have a fitted effect of over 55% in size
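40 nM FBPA preincubated 10 min at RT with compound (up to 57.5 uM final), then substrate plus GAPDH/TPI/NAD/arsenate coupling and diaphorase/resazurin added. Fluorescence read after 20 min at RT, 525/598 nm.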
AmpC inh no detg = AmpC beta-lactamase inhibition without detergent | P00811 | Potency, µM (titrated, usually from 57.1 µM), inactives show at the highest dose activity change, negative = inhibition, usual class: inhibitors | AID 485341 | AmpC nitrocefin hydrolysis, absorbance 480 nm, 0.0001% Triton | hit rate 0.52% among 330,000;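 further: plate controls were no compound for no effect and no enzyme for full effect; nearly all actives have a fitted effect of over 20% in size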
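AmpC (5.3 nM in the dispensed reagent) in 20 mM phosphate pH 7.0 with 0.01% (detergent screen) or 0.0001% Triton X-100 was preincubated with compounds for 15 min at room temperature. Nitrocefin was then added from an 800 uM solution, and hydrolysis was followed at 480 nm.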
Giardia growth = blocks growth of Giardia lamblia trophozoites. AID 2785. shares compounds with Giardia FBPA inh-1. hit rate 5% among 1,500. Potency, µM (highest dose often 57.5 µM), inactives show top-dose activity change, negative = inhibition, usual class: inhibitors. Giardia lamblia trophozoite growth inhibition;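 further: trophozoites exposed to compound for 48 h at 37 °C; on the % scale 0 is the no-effect control and ±100 the full control effect; nearly all actives have a fitted effect of over 70% in size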
Mammal cell tox = toxic to mammalian cells in Giardia aldolase counter-screen. Potency, µM (titrated, usually from 57.5 µM), for inactives: top-dose viability change, negative = toxicity, actives largely listed as inhibitors. mammalian cell viability counter-screen, qHTS. hit rate 4% among 1,500. shares compounds with Giardia FBPA inh-1;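 further: Chinese hamster ovary cells used as mammalian cytotoxicity surrogate; viability measured as cellular ATP by luminescence; compound exposure lasted 48 h before reading; on the % scale 0 is the no-effect control and ±100 the full control effect; nearly all actives have a fitted effect of over 60% in size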
Giardia FBPA inh-2 = confirmation of Giardia fructose-bisphosphate aldolase inhibitors | shares compounds with Giardia FBPA inh-1 | purified Giardia aldolase enzyme activity, qHTS | Potency, µM (highest dose often 57.5 µM), for inactives: at the top dose activity change, negative = inhibition, hits mostly inhibitors | hit rate 5% among 1,500; further: on the % scale 0 is the no-effect control and ±100 the full control effect; nearly all actives have a fitted effect of over 45% in size
Rabbit aldolase = blocks rabbit muscle aldolase in Giardia aldolase selectivity test | shares compounds with Giardia FBPA inh-1 | Rabbit muscle FBPA enzyme inhibition, selectivity counter-screen | Potency, µM (highest dose often 57.5 µM), inactives show at the highest dose activity, negative = inhibition, actives largely listed as inhibitors | hit rate 4% among 1,500 | AID 2794; further: on the % scale 0 is the no-effect control and ±100 the full control effect; nearly all actives have a fitted effect of over 60% in size
GAPDH coupling = counter-screen for Giardia aldolase inhibitors: GAPDH coupling enzyme | shares compounds with Giardia FBPA inh-1 | GAPDH coupling enzyme counterscreen, biochemical, qHTS | Potency, µM (highest dose often 57.5 µM), for the others: top-dose activity change, negative = inhibition, usual class: inhibitors | hit rate 6% among 1,500 | AID 2795; further: on the % scale 0 is the no-effect control and ±100 the full control effect; nearly all actives have a fitted effect of over 55% in size
* marks the source's active call; other numbers are inactive results; ? = inconclusive; nt = no result shown; [ ] = another dose, or the depositor's remark. Unless noted, the call rests on the fitted dose curve; in most records, active means well fitted curve in the direction sought with a large enough effect; inconclusive means small, poorly fitted or top-dose-only effect, or another doubt; inactive means no such curve, though single readings can be large; an effect the other way counts as inactive or inconclusive. Potency means the concentration at half of the fitted maximal effect.

SMILES | NS1 function inh | AmpC detergent | SARS PLpro yeast | Giardia FBPA inh-1 | AmpC inh no detg | Giardia growth | Mammal cell tox | Giardia FBPA inh-2 | Rabbit aldolase | GAPDH coupling
O=C(CCS(=O)(=O)c1cc2c3c(c1)CCN3C(=O)CC2)NCc1ccc(Cl)cc1 | nt | 3% | nt | nt | nt | nt | nt | nt | nt | nt
CCC(Sc1nc2n[nH]c(C)c2c(=N)n1-c1ccc(C)c(Cl)c1)C(=O)N1CCOCC1 (stereo not given) | -36% | 2% | 0% | 10% | 0% | nt | nt | nt | nt | nt
CCOC(=O)/C(C#N)=N/Nc1c(C)n(C)n(-c2ccccc2)c1=O | nt | -2% | 0% | 16µM* | 3% | -5%[10.4 µM] | -1% | 0% | -4% | -3%
O=C1NN(c2cccc(Br)c2)C(=O)/C1=C\c1ccc(O)cc1 | -8% | -1% | -1% | 1% | -53% | nt | nt | nt | nt | nt
C[C@H](NC(=O)c1ccccc1)C(=O)Nc1nc(-c2ccccn2)cs1 | nt | -5% | -1% | 5.6µM* | -33% | ? | -14% | 1% | -3% | -3%
COc1ccc(CN2CCC(N3CC(C)OC(C)C3)CC2)c(OC)c1 (stereo not given) | -1% | -7% | 0% | ? | -1% | 12%[38.3 µM] | 10% | 3% | 4% | 16%
CN(C(=O)C(C)(C)C)c1ccc(OCC(=O)N2CCc3ccccc3C2)cc1 | 1% | 6% | 0% | nt | 52% | nt | nt | nt | nt | nt
CCOc1cc(/C=N/NS(=O)(=O)c2ccccc2)ccc1OS(=O)(=O)c1ccc(C)cc1 | 21% | -7% | 6% | 6% | -51% | nt | nt | nt | nt | nt
CC(C)OCCCNC(=O)C1CCN(S(=O)(=O)c2ccc3nc4c(c(C(=O)O)c3c2)CCCCC4)CC1 | 4% | -10% | 22% | -3% | -16% | nt | nt | nt | nt | nt
S=C(NCc1ccco1)NCC(c1ccco1)N1CCCCC1 (stereo not given) | nt | 2% | 3% | 1% | 4% | nt | nt | nt | nt | nt
Cc1nnc(SCc2ccc(Cl)c(Cl)c2)s1 | -8% | 12% | -1% | 2% | -1% | nt | nt | nt | nt | nt
COc1cc(NC(=O)CSc2nc3ncnc(N)c3[nH]2)c(C(=O)O)cc1OC | -4% | 5% | 5% | 11µM* | -7% | 6% | -14% | -2% | 2% | 2%
CCCCCn1c(CNC(=O)CCC)nc2ccccc21 | -4% | ? | 3% | 0% | 19% | nt | nt | nt | nt | nt
CCCOC(=O)c1ccc(NC(=O)Cn2nnc3sc4c(c3c2=O)CCC(C(C)(C)C)C4)cc1 (stereo not given) | nt | 8% | nt | nt | nt | nt | nt | nt | nt | nt
COc1ccc(/C=N\N2CCN(Cc3ccccc3Cl)CC2)cc1 | 22% | 0% | -1% | 16µM* | -7% | -12%[10.4 µM] | -11% | -1% | 6% | 6%
CCOC(=O)N1CCN(C(=O)CCCn2c(=S)[nH]c3ccsc3c2=O)CC1 | nt | -3% | 0% | 16µM* | -18% | -2%[10.4 µM] | 16% | -4% | 1% | 13%
Cc1nc2c(=O)n(C)c(=O)nc-2n(C)n1 | -43% | -4% | -62% | ? | -20% | 5µM* | 16µM* | 4µM* | 4µM* | 2.2µM*
Cc1ccccc1N=Cc1cccc(O)c1O | -46% | ? | -86% | 5.6µM* | -48% | 20µM* | -10% | 11µM* | 32µM* | 32µM*
C=CCn1c(-c2ccncc2)n[nH]c1=S | 2% | -8% | 2% | 2.5µM* | -11% | -12% | -13% | 6% | 4% | 15%
CC1=C(C#N)C(=O)N(C2CCS(=O)(=O)C2)C(=O)/C1=C\c1ccco1 (stereo not given) | 18% | -5% | 2% | 10µM* | -16% | 12%[38.3 µM] | -6% | ? | ? | 21µM*
